As usually defined, the inhibition is the change of the read-out against control, counted positive when it falls.

Molecules are shown by their SMILES. Screen size: about 300,000 compounds; about 2,700 (0.9%) were called active. For the sample, actives were picked, then their nearest neighbours and some compounds at random. Unmarked numbers belong to inactive results.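 Rule for the calls: active = mean inhibition of at least 30% with at least half of replicates also reaching 30%; inconclusive = no clear call, values can overlap the other calls; inactive = the rest.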

This assay has as its target Golgi-associated PDZ and coiled-coil motif-containing protein (Homo sapiens) (UniProt Q9HD26). In words: blockade of CAL PDZ-reporter peptide interaction – biochemical, fluorescence polarization, untagged CAL PDZ, HTS, primary screen (AID 602252).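 Note: 0% = DMSO neutral control and 100% = excess unlabeled competitor peptide PRC23.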 The following applies: purified CAL PDZ, TMR-peptide fluorescence polarization, 1 h; at 24.9 µM; hits give high values.
As to `COc1ccccc1C(=O)NCCC(=O)NCC(c1ccco1)N1CCCCC1` (stereo not drawn), the inhibition was 2.93%.

As to `O=C1[C@@H](c2ccccc2)[C@@H](c2ccccc2)N1c1cccnc1`, the inhibition was -3.46%.

As to `COc1cccc(CC(=O)Nc2nc(-c3ccc(OC)c(OC)c3)cs2)c1`, the inhibition is -0.162%.

On to `CN(C(=O)CSc1nnc(Nc2ccccc2)s1)C1CCS(=O)(=O)C1` (stereo not drawn), for which the inhibition is -5.88%.

With `Cc1ccc(C(=O)Nc2ccccc2-c2ccccc2)cc1S(=O)(=O)Nc1ccccc1`, the inhibition is -1.73%.

For the molecule `O=C(c1cc(COc2cccc(C(F)(F)F)c2)on1)N1CCSCC1`, the inhibition was -4.68%.

On to `Cc1ccc(NC(=S)N2CCCC(c3ccccc3)=N2)cc1`, for which the inhibition is 38.9% (active).

In the case of `COc1ccccc1-c1nnc2n1N=C(c1ccc(OC(F)F)c(OCC3CC3)c1)CS2`, the inhibition was -1.27%.

Regarding `NC(=O)C1(Nc2ccc([N+](=O)[O-])cc2)CCCC1`, the inhibition was -0.108%.

In the case of `C/C(=N/NC(=O)c1cc(Cl)ccc1O)C12CC3CC(CC(C3)C1)C2`, the inhibition was 0.948%.

Take `O=C(Cn1cnc2cc([N+](=O)[O-])ccc2c1=O)NC(=O)NCc1ccccc1`: the inhibition is 65.7% (active).

As for `CC(C)[C@@H](C(=O)OCC(=O)c1ccc2c(c1)NC(=O)CO2)N1C(=O)c2ccccc2C1=O`, the inhibition is -3.95%.

Regarding `CC(=O)c1ccc(OCC(O)CN2CCN(S(=O)(=O)c3cccc(Br)c3)CC2)cc1` (stereo not drawn), the inhibition was 35% (active).

As to `CC(C)(C)OC(=O)N1CCC(C(=O)Nc2cccc(C(=O)NCCc3ccccc3)c2)CC1`, the inhibition is -2.65%.

With `CCOc1ccc(NC(=O)CN(C)CC(=O)NC(C)c2ccccc2)cc1OCC` (stereo not drawn), the inhibition was 39.5% (active).

As for `COc1ccc(C(=O)NCC(=O)N/N=C/c2ccc([N+](=O)[O-])s2)cc1OC`, the inhibition was 1.89%.

Consider `Cn1c(CCC(=O)Nc2ccccc2F)nnc1SCC(=O)Nc1ccccc1Cl`, for which the inhibition was 63.9% (active).

On to `COc1cccc(CC(=NO)c2cccc(OC)c2)c1`, for which the inhibition was -7.29%.

With `COc1cccc(C(=O)N2CCCC(CCC(=O)NCc3ccc(F)c(F)c3)C2)c1` (stereo not drawn), the inhibition is -10.1%.

Consider `CC(C)C[C@H]1CN([C@@H](CC(C)C)CN2CCC[C@@H]2CN2C(=O)C(=O)NC[C@@H]2Cc2ccccc2)C(=O)C(=O)N1CCc1ccccc1`, for which the inhibition is -2.72%.

On to `N#C/C(=C(/O)COc1cccc2ccccc12)c1nc2ccccc2[nH]1`, for which the inhibition is -1.44%.

Regarding `O=C(NCc1ccccc1Cl)C1CCN(S(=O)(=O)c2cccc3nonc23)CC1`, the inhibition is -3.79%.

For the molecule `COc1cc(C2c3cc4c(cc3C(O)C3COC(=O)C23)OCO4)cc(OC)c1OC` (stereo not drawn), the inhibition is -1.27%.

Take `Cc1ccc(S(=O)(=O)N2CCN(C(=O)Cn3c(=O)cnc4ccccc43)CC2)c(C)c1`: the inhibition is -10.5%.

As to `O=C(O)C(=Cc1ccccc1[N+](=O)[O-])c1ccccc1`, the inhibition is -1.54%.

Regarding `O=C(Nc1cccc(S(=O)(=O)N2CCOCC2)c1)C12CC3CC(CC(C3)C1)C2`, the inhibition is -2.14%.

As to `COc1cccc(CNC(=O)CCC2CCCN(Cc3ccc(OC(F)F)cc3)C2)c1` (stereo not drawn), the inhibition is 7.33%.

On to `CSc1ncccc1C(=O)NCC(c1ccco1)N1CCCCC1` (stereo not drawn), for which the inhibition was 63.8% (active).

In the case of `CCNC(=S)Nc1ccc(OC(F)(F)F)cc1`, the inhibition was -0.766%.

Turning to `O=C(Nc1ccc(NC(=O)c2ccccc2F)cc1)c1ccccc1F`, the inhibition was 4.51%.

As to `COc1ccc(Nc2ncnc3sc(-c4ccccc4)cc23)c(OC)c1`, the inhibition was 179% (active).

Consider `Cc1ccc(OCCNC(=O)c2cccc(S(=O)(=O)N3CCN(Cc4ccccc4)CC3)c2)cc1`, for which the inhibition was -4.14%.

For the molecule `Cc1ccc(S(=O)(=O)N(C)C)cc1NC(=O)CN1c2cccc3cccc(c23)S1(=O)=O`, the inhibition was 1.34%.

For the molecule `CCNC(=S)Nc1cccc(Cl)c1C`, the inhibition was -2.42%.

As for `CN(C(=O)c1ccno1)c1nnc(-c2cccnc2)s1`, the inhibition was 79.5% (active).

Take `Nc1ncnc2c1ncn2[C@@H]1O[C@H](CNCc2cccn2-c2nccs2)[C@@H](O)[C@H]1O`: the inhibition was -2.1%.

As for `Oc1ccc(/C=N/Nc2nc(-c3ccccc3F)nc3ccccc23)c(O)c1`, the inhibition was 4.73%.

As for `COc1ccc2c(CC(=O)Nc3nnc(C4CC4)s3)coc2c1`, the inhibition is -1.76%.

Take `COc1ccccc1NC(=O)CN(c1ccccc1OC)S(=O)(=O)c1ccccc1`: the inhibition is 0.854%.

In the case of `O=C(COc1ccccc1F)Nc1nc(-c2ccccn2)cs1`, the inhibition is -7.77%.

As to `COC(=O)c1ccc(NCc2cc(O)ccc2O)cc1`, the inhibition was 0.712%.

Consider `CC(C)Cn1cnc2c(SCc3ccc(Cl)cc3)nc(N)nc21`, for which the inhibition is -5.42%.

Consider `O=C(O)c1ccc(/C=C2\SC(=S)N(NC(=O)c3ccc(Br)cc3)C2=O)cc1`, for which the inhibition was 15.4%.

Take `O=C(OCC(=O)N1CCOCC1)c1ccc(N2CCOCC2)c([N+](=O)[O-])c1`: the inhibition was 53.8% (active).

Take `CN(C)S(=O)(=O)c1cccc(NC(=O)COC(=O)/C=C/c2cccs2)c1`: the inhibition is -0.792%.

`CNN/C(N=Cc1ccc([N+](=O)[O-])s1)=N\S(=O)(=O)c1cc(C)c(Cl)cc1SCc1ccccc1`: the inhibition is 66.8% (active).

For the molecule `O=C(NNC(=O)c1ccccc1O)c1ccccc1O`, the inhibition was -3.61%.

In the case of `CCCCN(C(=O)CSCc1ccc(C)cc1)c1c(N)n(Cc2ccccc2)c(=O)[nH]c1=O`, the inhibition was -2.71%.

Take `O=C(NC(=S)Nc1ccc(Br)cc1F)C1CCCCC1`: the inhibition is -6.68%.

In the case of `CN(C)c1ccc(CSc2ccccc2)cc1`, the inhibition is -6.85%.

As for `CSCCC(NC(=O)c1ccccc1)C(=O)N1CCCCCCC1` (stereo not drawn), the inhibition is -1.09%.

Consider `CCOC(=O)N(Cc1ccccc1)C1CC1`, for which the inhibition was -3.68%.

On to `O=C(Cc1ccc(S(=O)(=O)N2CCOCC2)s1)Nc1ccc(Br)c(C(F)(F)F)c1`, for which the inhibition was -2.21%.

On to `Cc1ccc(NC(=O)C2CCC(C(C)(C)C)CC2)cc1S(=O)(=O)N1CCOCC1` (stereo not drawn), for which the inhibition was -5.24%.

With `O=C(CSc1nnc(CNC(=O)c2ccc(F)cc2)o1)Nc1ccc2c(c1)OCO2`, the inhibition is 74.1% (active).

Regarding `CCCCCCn1c(SCC(=O)c2ccccc2)nc2c1c(=O)[nH]c(=O)n2C`, the inhibition was -0.797%.

Take `COc1ccc(C2CC(=O)NC(=O)C2)cc1`: the inhibition was -5.54%.

Regarding `CSc1ncccc1C(=O)N1CCCC(CCC(=O)NCc2ccccc2F)C1` (stereo not drawn), the inhibition was 4.75%.

On to `Cc1onc(-c2c(F)cccc2Cl)c1C(=O)OCC(=O)N1C(C)CCCC1C` (stereo not drawn), for which the inhibition is -2.47%.

`CC1(C)N=C(N)NC(Nc2ccc(Cl)cc2)=N1`: the inhibition was 46.4% (active).

Take `O=C1CC2(CCCC2)C(=O)N1CN1CCN(S(=O)(=O)c2ccc(F)cc2F)CC1`: the inhibition is -4.29%.

As to `CCOC(=O)c1sc(NC(=O)c2cc(S(=O)(=O)N3CCOCC3)ccc2C)nc1C`, the inhibition is -2.78%.

On to `CN(c1ccc(OCC(=O)NC2=NCCS2)cc1)S(=O)(=O)c1ccc(F)cc1`, for which the inhibition was 81.4% (active).

Take `NN=C(NN=Cc1ccccc1)c1ccccc1`: the inhibition is -2.94%.

For the molecule `Cn1c(CCN2CCCCCC2)nc2cc(NC(=O)Nc3ccccc3)ccc21`, the inhibition is 49.1% (active).

Consider `COC(=O)[C@]1(Cc2ccccc2)N[C@H](CN(C)S(=O)(=O)c2ccc(OC(F)(F)F)cc2)[C@@H]2C(=O)N(C)C(=O)[C@@H]21`, for which the inhibition was -4.26%.

As for `O=C(Nc1ccccc1)/C(=C\c1ccco1)NC(=O)c1ccco1`, the inhibition was -6.57%.

Take `COc1ccc(C2=Nn3c(nnc3-c3ccccc3OC)SC2)cc1OC1CCCC1`: the inhibition is -2.41%.

Consider `CCOC(=O)c1c(NC(=S)NC(=O)c2ccco2)sc2c1CCCC2`, for which the inhibition is 58.9% (active).

For `COc1ccc(CNc2nc(NCc3ccc(OC)cc3)c3ncn(C4CCCC4)c3n2)cc1`, the inhibition is 2.25%.

`CC(C)N(Cc1nnc(-c2ccccc2Br)o1)C(=O)c1cc(Cl)nc2ccccc12`: the inhibition was 2.14%.

`CC(C)CNS(=O)(=O)c1ccc(CCC(=O)NCc2ccc(Cl)cc2)cc1`: the inhibition was 0.426%.

Regarding `N#CCCN1CCN(S(=O)(=O)c2ccc(S(=O)(=O)N3CCCC3)cc2)CC1`, the inhibition was 2.13%.

As to `Cc1ccc2nc(C)cc(N/N=C/c3ccc(F)cc3)c2c1`, the inhibition is -0.859%.

As for `COc1ccc(Cl)cc1C=CC=Nc1ccc(S(N)(=O)=O)cc1`, the inhibition was 1.96%.

With `O=C(Nc1ccc(N2CCOCC2)cc1)c1ccc(-c2ccccc2[N+](=O)[O-])o1`, the inhibition is -1.55%.

On to `COc1ccc(Nc2ncnc3sc(C)cc23)cc1`, for which the inhibition was 0.276%.

With `Cc1ccc(C(=O)N2CCCC(c3ccccc3)=N2)cc1`, the inhibition was 4.38%.

`C=Cn1c(C(=O)O)ccc1-c1ccc(OC)cc1`: the inhibition is 37.7% (active).

Regarding `COc1ccc(OCc2cc(C(=O)N3CCCC3)no2)c2ccccc12`, the inhibition was -4.16%.

As for `CN(CCc1ccccc1)C(=O)c1cccc(NC(=O)Cc2ccc([N+](=O)[O-])cc2)c1`, the inhibition is 0.702%.

For the molecule `O=C(N[C@H]1C/C=C\C(c2cccc(F)c2)N(Cc2ccccc2)C(=O)C1)OCC1c2ccccc2-c2ccccc21` (stereo partly drawn), the inhibition is -1.43%.

Turning to `COCCN(C(=O)C(C)N1C(=O)c2ccccc2C1=O)c1c(N)n(CC(C)C)c(=O)[nH]c1=O` (stereo not drawn), the inhibition is -19.9%.

For the molecule `CN(Cc1ccc(F)cc1)C(=O)COc1ccc2ccccc2c1`, the inhibition was -2.25%.

In the case of `COc1ccccc1N1CCN(/N=C\C(Br)=C\c2ccccc2)CC1`, the inhibition is 1.35%.

For `CCN(CC)S(=O)(=O)c1ccc(N2CCOCC2)c(C(=O)O)c1`, the inhibition was -7.23%.

In the case of `N#CCCN1CCN(S(=O)(=O)c2ccc(S(=O)(=O)NC3CCCCC3)cc2)CC1`, the inhibition was 49.3% (active).

With `Cc1c(NC(=O)Nc2ccccc2)cccc1[N+](=O)[O-]`, the inhibition is -0.291%.
